Inconclusive results are not listed. Where a call stands in place of a potency, no number is given. The source made the active and inactive calls. Calls follow the shape of the dose curve; as a rule, active = well fitted inhibition curve with a large enough effect in the repeat runs; inconclusive = weak or mixed curves; inactive = no such curve, though single readings can be large or run the other way.
Potency is read from the fitted curve at half-maximal effect.

Chain of Cytochrome P450 3A4 (Homo sapiens) (P08684 whole entry, looked up): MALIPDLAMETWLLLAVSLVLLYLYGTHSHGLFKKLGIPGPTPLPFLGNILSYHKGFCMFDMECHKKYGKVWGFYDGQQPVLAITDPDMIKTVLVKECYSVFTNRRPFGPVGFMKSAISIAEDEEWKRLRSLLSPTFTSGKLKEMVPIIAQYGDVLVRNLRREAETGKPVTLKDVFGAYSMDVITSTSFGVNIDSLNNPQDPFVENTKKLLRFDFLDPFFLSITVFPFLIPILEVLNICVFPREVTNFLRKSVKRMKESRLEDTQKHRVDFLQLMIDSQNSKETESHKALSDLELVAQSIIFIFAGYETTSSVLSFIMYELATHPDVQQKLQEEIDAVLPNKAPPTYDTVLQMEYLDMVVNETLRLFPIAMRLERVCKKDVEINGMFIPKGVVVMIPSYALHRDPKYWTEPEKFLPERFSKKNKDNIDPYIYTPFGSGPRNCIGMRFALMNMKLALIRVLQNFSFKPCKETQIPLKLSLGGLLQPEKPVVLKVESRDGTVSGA

This assay concerns the target Cytochrome P450 3A4 (Homo sapiens) (UniProt P08684). In words: Cytochrome P450 Family 3 Subfamily A Member 4 (CYP3A4) small molecule antagonists: luciferase reporter qHTS assay (AID 1671201). Also: nearly all actives have a fitted effect of over 50% in size. The following applies: P450-Glo CYP3A4 enzyme, luciferin luminescence, 1 h; series mostly up to 115 µM. The gist of the method:
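Room-temperature assay throughout: 10 min compound–enzyme/substrate preincubation, 1 h reaction after NADPH regeneration solution, 20 min detection. Luciferin formed from proluciferin substrate is quantified by luminescence.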
Take `C[N+](=O)[O-]`: the Potency entry was “inactive”.

As to `O=C1OC(c2ccc(O)c(S(=O)(=O)O)c2)(c2ccc(O)c(S(=O)(=O)O)c2)c2c(Br)c(Br)c(Br)c(Br)c21`, the Potency result is “inactive”.

As for `CC1CCC(=O)O1` (stereo not drawn), the Potency result is “inactive”.

For `CCCCOC(=O)c1ccccc1N`, the Potency entry is “inactive”.

As to `N#CCNCC#N`, the Potency result is “inactive”.

`Nc1cnn(-c2ccccc2)c(=O)c1Cl`: the Potency result was “inactive”.

With `Oc1c(Cl)cccc1Cl`, the Potency result is “inactive”.

As for `[Cl][Sn]([Cl])([Cl])[Cl]`, the Potency entry was “inactive”.

Consider `ClCCCN1CCN(c2cccc(Cl)c2)CC1`, for which the Potency entry was “inactive”.

In the case of `O=[N+]([O-])c1cccc(O)c1`, the Potency result is “inactive”.

`O=C(O)c1cccc(Cl)c1`: the Potency entry is “inactive”.

Take `Nc1ccccc1Cl`: the Potency result is “inactive”.

Consider `C[C@]1(O)CC[C@H]2[C@@H]3CCC4=CC(=O)CC[C@]4(C)[C@@]3(F)[C@@H](O)C[C@@]21C`, for which the Potency entry was “inactive”.

Turning to `Clc1cccc(N2CCNCC2)c1`, the Potency result is “inactive”.

On to `CCC(C)n1c(=O)[nH]c(C)c(Br)c1=O` (stereo not drawn), for which the Potency result was “inactive”.

Turning to `Cc1cccc(C#N)c1`, the Potency entry was “inactive”.

Regarding `N#CCBr`, the Potency entry was “inactive”.

For the compound `O=C(CCCN1CCC(n2c(=O)[nH]c3ccccc32)CC1)c1ccc(F)cc1`, the Potency result is “inactive”.

`[As]#[In]`: the Potency entry was “inactive”.

Turning to `c1ccc(N2CCNCC2)cc1`, the Potency entry is “inactive”.

Turning to `N#Cc1c(Cl)cccc1Cl`, the Potency result is “inactive”.

Take `COc1cc(C[C@@H](C)N)c(OC)cc1C`: the Potency entry is “inactive”.

Turning to `N#CC(O)c1ccccc1` (stereo not drawn), the Potency result was “inactive”.

Take `CCN(CC)C(=O)[C@@H]1C=C2c3cccc4[nH]cc(c34)C[C@H]2N(C)C1`: the Potency was 82.8 µM (active).

Consider `ClC(Cl)C(Cl)Cl`, for which the Potency entry is “inactive”.

On to `COC(C)(C)C`, for which the Potency result is “inactive”.

Consider `CC(C)COP(=O)(OCC(C)C)OCC(C)C`, for which the Potency result was “inactive”.

For `CCCCP(CCCC)CCCC`, the Potency entry is “inactive”.

As for `OC(c1ccccc1)(c1ccccc1)C1CCNCC1`, the Potency result was “inactive”.

Consider `COc1cc(OC)nc(NC(=O)NS(=O)(=O)c2ncccc2C(=O)N(C)C)n1`, for which the Potency entry was “inactive”.

Turning to `CCC1(c2ccccc2)C(=O)NC(=O)NC1=O`, the Potency entry was “inactive”.

For the compound `CC1(C)CON(Cc2ccccc2Cl)C1=O`, the Potency result is “inactive”.

Take `CSc1ccc(C(=O)C(C)(C)N2CCOCC2)cc1`: the Potency is 2 µM (active).

These data come from PubChem BioAssay (Tox21).
